For 99 compounds, cytotoxicity results are on record in PubChem BioAssay AID431 (Sanford-Burnham Center for Chemical Genomics, 2006).

The campaign covered roughly 63,000 compounds. About 1,100 (1.7%) were called active. This is one part of a sample in which actives are shown more often than they occur. Measured potencies and affinities stand elsewhere. A number with no mark means an inactive call.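 The calls were made as follows: active = compounds whose percent cytotoxicity in the single-dose primary screen, scaled between solvent and toxic-drug controls, exceeds 50; inactive = the rest.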

This experiment is described as follows: cytotoxicity in KRAS-transformed pancreatic duct cells, primary screen, cell-based, fluorescence, HTS (AID 431).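 Also: 0% = DMSO solvent wells and 100% = doxorubicin-treated wells.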 To be noted: HPDE-C7K KRASV12 cells, Alamar Blue viability, 48 h; at 10 µM; hits give high values. For orientation: Resazurin is reduced to fluorescent resorufin, in cell work by metabolically active cells.
As to `CCOc1ccc(C(=O)Nc2c3c(nn2-c2cccc(C)c2C)CS(=O)C3)cc1` (centres undefined), the cytotoxicity was -6.5%.
The value for `CC(C)Cc1nc(N2CCCCC2)c(C#N)c2c1CCC2` was 16.1%; that for `Cc1cc(C)n(S(=O)(=O)c2cccc(Cl)c2Cl)n1` was -9.2%; that for `Cc1sc2nc(SCC(=O)c3cccs3)n(Cc3ccco3)c(=O)c2c1C` was 31.6%.
The value for `CC(=O)N1C(=O)C2(Nc3ccccc3N2)c2ccccc21` was 2.8%; that for `COCCOC(=O)c1[nH]c2c(c1C)C(=O)C(C(=O)OC)C(C)C2` (centres undefined) was 0%.
The value for `O=C(CN(C1CCCCC1)S(=O)(=O)c1ccccc1)NCc1cccnc1` was 73.1% (active).
On to `CC(C)OCCCNC(=O)c1ccc(NC(=O)C2CCCO2)cc1` (centres undefined), for which the cytotoxicity was -5.7%.
The value for `O=CN1Cc2[nH]c3ccccc3c2N(c2ccc(Cl)cc2)C1=O` was -0.4%.
As for `CCCc1nc(SCC(=O)N2CCN(c3ccccc3)CC2)c2c(=O)n(C)c(=O)n(C)c2n1`, the cytotoxicity is 0.7%.
As for `CCOC(=O)c1c(C)n(C)c2ccc(O)c(CN3CCN(C)CC3)c12`, the cytotoxicity was 4.9%.
Turning to `CCOC(=O)c1cnc(SC2CC(=O)N(c3ccc(OC)c(OC)c3)C2=O)nc1N` (centres undefined), the cytotoxicity is -9.5%.
The value for `CCc1nnc(NC(=O)CSc2nnc(-c3ccccc3O)n2-c2ccc(C)cc2C)s1` was 61.3% (active); that for `CC(=O)NC(c1ccco1)c1ccc2cccnc2c1O` (centres undefined) was 23.7%; that for `COc1cc(SC)ccc1C(=O)Nc1ccccc1C#N` was 28.3%.
The value for `CCc1nnc(NC(=O)c2ccc(S(=O)(=O)N(CC)Cc3ccccc3)cc2)o1` was 33%.
With `CCOC(=O)c1[nH]c(C)c(C(=O)NCCN2CCOCC2)c1C`, the cytotoxicity was 8.4%.
The value for `COc1ccc(N2CCN(C(=O)CN3C(=O)C4CC=CCC4C3=O)CC2)cc1` (centres undefined) was 0.2%; that for `COc1ccccc1NC(=O)C1=C(C)NC(SCC(=O)c2ccc(C)cc2)=C(C#N)C1c1ccco1` (centres undefined) was 38.3%; that for `O=C1N(CN2CCN(c3cccc(Cl)c3)CC2)c2ccccc2C12OCCCO2` was 0%.
Consider `Cn1cc(S(=O)(=O)CC(=O)N2CCc3ccccc32)c2ccccc21`, for which the cytotoxicity was 26.9%.
As to `O=C(NCc1ccccc1)c1cccc(NC(=O)c2ccco2)c1`, the cytotoxicity was 35.4%.
The value for `N#C/C(C(N)=O)=c1/ccc2c(c1)N1C3=C(CCCC3)CC3CCCCC31N=2` (centres undefined) was 66.4% (active).
The value for `CCCCS(=O)(=O)/C=C\C1C2C=CC(C2)C1S(=O)(=O)CCCC` (centres undefined) was -2.6%; that for `CC1(C)Cc2ccccc2-c2nc(NCCO)n(-c3ccccc3)c(=O)c21` was -9.1%; that for `O=C(Nc1ccc(Cl)cc1)NC1CCS(=O)(=O)C1` (centres undefined) was -15%.
As to `Cc1nc(NS(=O)(=O)c2cccs2)c2c3c(sc2n1)CCC3`, the cytotoxicity is 10.8%.
The value for `CC(C)c1ccc2oc(-c3ccc(N)cc3)nc2c1` was -11.3%; that for `COc1cccc(-n2ccnc2SCC(=O)Nc2nccs2)c1` was -7.9%.
In the case of `O=C(COc1ccccc1)N(Cc1ccco1)c1ccc(O)cc1`, the cytotoxicity was -5.3%.
The value for `C=CS(=O)(=O)c1ccc(Oc2ccc(S(=O)(=O)C=C)cc2)cc1` was 94.8% (active); that for `COC(=O)c1sccc1NC(=O)c1ccc(Cl)s1` was 1.5%; that for `Cc1ccc(/C=c2\sc3nc(-c4ccccc4Br)nn3c2=O)o1` was 8.5%.
The value for `CCOc1ccc(C2CC(c3ccc(OC)cc3)n3ncnc3N2)cc1` (centres undefined) was -6.4%; that for `CCOC(=O)c1c(C)[nH]c(C(=O)OC/C(O)=C(\C#N)c2nc3ccccc3[nH]2)c1C` was 81.8% (active); that for `N#Cc1cccc2cnccc12` was -3.3%.
The value for `CCOC(=O)c1ccccc1NC(=O)CN1CCC(n2nnc3cc(F)ccc32)CC1` was 15.3%; that for `COc1cccc2[nH]c3c(N4CCN(Cc5ccc6c(c5)OCO6)CC4)ncnc3c12` was 44.8%; that for `C=CCOC(=O)CCC(=O)Nc1cc(OC)nc(OC)n1` was 51.4% (active).
With `Cc1ccc2[nH]c3c(c2c1)CCC3=O`, the cytotoxicity was -12.2%.
`COc1ccc(S(=O)(=O)Cc2ccc(C(=O)N3CCN(c4cccc(C)c4C)CC3)o2)cc1`: the cytotoxicity is 48.2%.
The value for `CN(C)c1ccc(C(=O)c2ccc(N(C)C)c(N)c2)cc1N` was 46%; that for `CCCS(=O)(=O)N1CCCC(C(=O)NCc2ccc3c(c2)OCO3)C1` (centres undefined) was -6.2%; that for `CCCn1c(NC(=O)c2ccc(Cl)c(S(=O)(=O)N3CCCC3)c2)nc2ccccc21` was 37.6%.
As for `COc1cccc(-c2nc(NC(C)C)c3ccccc3n2)c1O`, the cytotoxicity is 42.1%.
As for `COc1ccccc1Oc1nc2c(c(=O)n(Cc3ccccc3F)c(=O)n2C)n1C`, the cytotoxicity was 18.8%.
The value for `O=C(c1cccc(F)c1)N1CCN(c2cccc(Cl)c2)CC1` was 26.8%; that for `Brc1ccc(-c2nnc(-c3ccc4c(c3)OCO4)o2)o1` was -2%; that for `O=C(CSc1nnnn1-c1ccccc1)CSc1nnnn1-c1ccccc1` was 3%.
On to `O=C1CC(C(F)(F)C(F)(F)C(F)(F)C(F)F)=Nc2ccccc2N1`, for which the cytotoxicity was -3.2%.
The value for `CC1(C(=O)O)CC(C)(C(=O)O)CC(C)(C(=O)O)C1` (centres undefined) was -1.4%; that for `CCCCOc1ccc(-c2c(C#N)c(N)nc(SCC(N)=O)c2C#N)cc1` was 105% (active); that for `CC(NC(=O)NCC1CCCO1)(C(F)(F)F)C(F)(F)F` (centres undefined) was -11.1%.
The value for `CCC(c1nnnn1Cc1ccco1)N(Cc1ccccc1OC)Cc1cc2cc(C)ccc2[nH]c1=O` (centres undefined) was -7.4%; that for `O=C(NCC1CCCO1)C1C2C=CC3(CN(Cc4cccs4)C(=O)C13)O2` (centres undefined) was -19.1%.
Consider `Cc1ncoc1C(=O)Nc1ccc(Oc2ccccc2)cc1`, for which the cytotoxicity was -7.3%.
For the compound `O=C(Nc1ccc(N2CCOCC2)c(Cl)c1)c1ccco1`, the cytotoxicity is -11.5%.
For the compound `Cc1nn(-c2nc3ccccc3s2)c(N)c1-c1ccccc1`, the cytotoxicity is 5.2%.
The value for `O=C(c1cnccn1)N1CCc2ccccc21` was -21%; that for `Cc1nc(Nc2ccccc2)[nH]c(=O)c1CCC(C)C` was -10.7%; that for `CN1C(=O)CC(N2CCN(CC(=O)N3CCCC3)CC2)C1=O` (centres undefined) was -1.8%.
The value for `CCC(c1nnnn1C1CCCC1)N(Cc1cccs1)Cc1cc2cc(C)ccc2[nH]c1=O` (centres undefined) was 68.3% (active); that for `CCOC(=O)c1cccc(Nc2nc(C)cc(C)n2)c1` was 0.1%; that for `CCNC(=O)N1C(=O)C2(OCCO2)c2ccccc21` was -11.6%.
Consider `Cc1sc2nc(SCC(=O)c3cc(C)n(CC4CCCO4)c3C)n(C(C)C)c(=O)c2c1C` (centres undefined), for which the cytotoxicity was 22.2%.
The value for `c1ccc(CNc2ncnc3c2cnn3-c2ccccc2)cc1` was 36%; that for `Clc1ccc(Cc2noc(Cc3ccccc3)n2)cc1Cl` was -5%; that for `CCCOC(=O)c1ccc(OC(=O)c2ccco2)cc1` was 1.8%.
The value for `O=C(Nc1ccc(N2CCOCC2)cc1)Nc1ccc2nc(-c3ccco3)c(-c3ccco3)nc2c1` was 80.3% (active); that for `COc1ccc(CCNC(=O)c2cnn3cccnc23)cc1OC` was -0.5%.
With `Cc1ccccc1-c1nnc2s/c(=C\c3ccc(N(C)C)cc3)c(=O)n12`, the cytotoxicity is 3.5%.
The value for `C/C(Cl)=C/Cn1c(NCCN(C)C)nc2c1c(=O)n(C)c(=O)n2C` was 10.3%.
The value for `CC1CCN(CC(O)COC2CCC(C(C)(C)C)CC2)CC1` (centres undefined) was 50.3% (active); that for `CC1(C)Cc2c(C#N)c(N3CCOCC3)nc(Cc3ccccc3)c2CO1` was 40%; that for `Cn1c(=O)c2c(nc(Br)n2Cc2c(F)cccc2Cl)n(C)c1=O` was -11.4%.
Regarding `COc1ccc(N/C=C2\CCOC2=O)cc1`, the cytotoxicity is 43.6%.
Regarding `Cn1c(Cl)cnc1C1CC(=O)c2cc(Cl)ccc2O1` (centres undefined), the cytotoxicity is 67.1% (active).
Regarding `c1ccc(CN2CCN(c3ncnc4nc[nH]c34)CC2)cc1`, the cytotoxicity is -3.8%.
The value for `c1ccc(-n2ncc3c(NCc4ccco4)ncnc32)cc1` was 7.1%; that for `Cc1cccn2c(=O)c(/C=N/O)c(N3CCCCC3)nc12` was 3.4%.
The value for `COC(=O)c1c(F)c(F)c(N2CCOCC2)c(F)c1F` was -3.4%; that for `Cc1c(C(=O)OCCOC(C)C)[nH]c2c1C(=O)CC(C)(C)C2` was -19.6%; that for `N#Cc1ccc(NC(=O)c2cc3cc4c5c(c3oc2=N)CCCN5CCC4)cc1` was 12.7%.
The value for `FC(F)Oc1cccc2cccnc12` was 3.1%.
Take `Cc1ccc(SC/C(O)=C(\C#N)c2nc3ccccc3s2)cc1`: the cytotoxicity was 79.7% (active).
Regarding `CCOC(=O)c1c(NC(=O)CSc2nnc(CNc3ccc(F)cc3)o2)sc(C)c1C`, the cytotoxicity was -12.6%.
The value for `COc1ccc(CN(C(=O)CSc2nnc(-c3ccc(F)cc3)o2)c2ccc(F)cc2)cc1` was -9.8%.
In the case of `Cc1cc(-c2[nH]nc3c2C(c2ccsc2)C(C#N)=C(N)O3)c(C)s1` (centres undefined), the cytotoxicity was -9.2%.
As for `CCOc1ccc(-c2[nH]ncc2Oc2ccccc2OCC)c(O)c1`, the cytotoxicity was 55.7% (active).
The value for `CCN(CC(=O)N1CCOCC1)S(=O)(=O)c1ccc(C)cc1` was -7.2%; that for `COc1cc(C(=O)Nc2ccc(NC(=O)c3ccco3)nc2)cc(OC)c1OC` was -3.4%.
The value for `COc1ccc(-c2cc(C(F)(F)F)nc(N3CCCCC3)n2)cc1OC` was -2.6%; that for `Cc1nnc2n1NC(c1ccc(Cl)cc1)C(C(=O)N1CCC(C)CC1)S2` (centres undefined) was -14.7%; that for `COc1ccc(C2=NOC(Cn3c(Cc4ccc(Cl)cc4)nc4c3c(=O)n(C)c(=O)n4C)C2)cc1` (centres undefined) was 1.7%.
Regarding `CCN(CC)C(=O)Oc1ccc2c(=O)c(-c3ccccc3)coc2c1`, the cytotoxicity is -28%.
In the case of `N#C/C(C(=O)N1CCOCC1)=C1\Nc2ccccc2S1`, the cytotoxicity was 14.5%.
The value for `CCOc1cc(C)c(Cl)cc1S(=O)(=O)n1cnc2ccccc21` was 7.1%; that for `C=CCOc1nc2c(c(=O)n(C)c(=O)n2C)n1Cc1ccc(Cl)cc1` was 64.6% (active).
The value for `Oc1ccccc1-c1cc(-c2ccccc2Cl)[nH]n1` was 15.9%.
